Source: PubChem BioAssay (Tox21)
Values joined by “and” are separate entries in the source; they are usually repeats but may differ in a detail not shown here. Identical values can stand only once. Inconclusive results are not listed. Where a call stands in place of a potency, no number is given. Active and inactive are the calls of the source. Unless noted, calls follow the shape of the dose curve; as a rule, active = well fitted curve in the direction sought with a large enough effect in the repeat runs; inconclusive = weak or mixed curves; inactive = no such curve, though single readings can be large; an effect the other way counts as inactive or inconclusive.

Tests used:
[1] = qHTS assay for small molecule agonists of the p53 signaling pathway (AID 651631; calls by dose curve; also: nearly all actives have a fitted effect of over 15% in size)
Summary of the method: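 Read-out is beta-lactamase FRET fluorescence measured 2 h after substrate addition at room temperature, in HCT-116 cells with a p53 response element-driven reporter exposed to compounds for 16 h at 37 °C.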

[2] = qHTS assay for small molecules that induce genotoxicity in human embryonic kidney cells expressing luciferase-tagged ATAD5 (AID 651632); also: nearly all actives have a fitted effect of over 15% in size
Summary of the method: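 HEK293T cells carrying a luciferase reporter tagged to ATAD5 were exposed to compound or DMSO vehicle for 16 hr at 37C, 5% CO2. Amplite was added, and after 30 min at room temperature luciferase activity was read as a marker of ATAD5 induction.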

[3] = qHTS assay for small molecule agonists of the p53 signaling pathway - cell viability (AID 651633; calls by dose curve;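 also: p53RE-bla HCT reporter cells with a stable beta-lactamase p53 reporter; nearly all actives have a fitted effect of over 30% in size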)
Summary of the method: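 p53RE-bla cells were treated with compound for 16 hours at 37 C. Cytotoxicity was then measured as CellTiter-Glo luminescence after 30 min at room temperature.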

[4] = qHTS assay for small molecules that induce genotoxicity in human embryonic kidney cells expressing luciferase-tagged ATAD5 - cell viability (AID 651634; calls by dose curve; also: nearly all actives have a fitted effect of over 25% in size)
Summary of the method: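 HEK293T cells expressing luciferase-tagged ATAD5 were exposed to compound or DMSO for 15.5 hr at 37C, 5% CO2. Viability was then read as live-cell protease activity by CellTiter-Fluor fluorescence after 30 min at 37C.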

[5] = qHTS assay for small molecule disruptors of the mitochondrial membrane potential - cell viability (AID 720634; calls by dose curve;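 also: human HepG2 liver cancer cells; nearly all actives have a fitted effect of over 20% in size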)
Summary of the method: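 HepG2 cells seeded overnight at 37 C, then exposed to compound or DMSO for 1 hr at 37 C, 5% CO2. m-MPI dye added, then CellTiter-Glo for 30 min at room temperature; viability read as ATP luminescence.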

[6] = qHTS assay for small molecule disruptors of the mitochondrial membrane potential (AID 720635); also: potency is read from the fitted curve at half-maximal effect
Summary of the method: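 HepG2 cells exposed to compound 1 hr at 37C, then Mito-MPS dye 30 min. Ratio read of aggregate (540/590 nm) versus monomer (490/535 nm) fluorescence.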

[7] = qHTS assay to test for compound auto fluorescence at 590 nm (red) in HepG2 cells (AID 720674)
Summary of the method: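 Fluorescence at 590 nm emission following 540 nm excitation was recorded from HepG2 wells one hour after compound transfer, with DMSO-only wells as vehicle and Rose Bengal sodium equivalency as the scale.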

[8] = qHTS assay to test for compound auto fluorescence at 535 nm (green) in HepG2 cells (AID 720675)
[9] = qHTS assay to test for compound auto fluorescence at 460 nm (blue) in HEK293 cells (AID 720678)
Summary of the method: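 HEK293, 2,000 cells/well, 10% dialyzed FBS; attach 4-5 hr 37C; pin compound or DMSO; o/n 37C/5% CO2; fluorescence 405/460 nm; triamterene-equivalent units.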

[10] = qHTS assay to test for compound auto fluorescence at 535 nm (green) in HEK293 cells (AID 720680)
[11] = qHTS assay to test for compound auto fluorescence at 460 nm (blue) in HEK293 cell free culture (AID 720681)
Summary of the method: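 Compounds were added to cell-free DMEM with 10% FBS and fluorescence read directly. The blue channel used 405 nm excitation and 460 nm emission, with triamterene as the reference fluorophore.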

[12] = qHTS assay to test for compound auto fluorescence at 535 nm (green) in HEK293 cell free culture (AID 720682)
Summary of the method: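 Fluorescein serves as the green reference fluorophore; each compound's intrinsic emission at 535 nm (excitation 485 nm) is reported as an equivalent amount of that dye, measured in serum-containing DMEM without cells.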

[13] = qHTS assay to test for compound auto fluorescence at 590 nm (red) in HEK293 cell free culture (AID 720683)
Summary of the method: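 Cell-free wells of DMEM with 10% FBS received compound, and intrinsic fluorescence was read at excitation/emission 540/590 nm. Values expressed as equivalence to Rose Bengal sodium.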

[14] = qHTS assay to test for compound auto fluorescence at 590 nm (red) in HepG2 cell free culture (AID 720684)
Summary of the method: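 Compound was pinned into wells holding MEM with 10% FBS and no cells, and red fluorescence was read at Ex/Em 540/590 nm. Signal is expressed as auto fluorescence equivalency relative to Rose Bengal sodium.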

[15] = qHTS assay to test for compound auto fluorescence at 460 nm (blue) in HepG2 cell free culture (AID 720685)
Summary of the method: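 Compound (23 nL) or DMSO pinned into cell-free MEM with 10% FBS; blue fluorescence read at 405/460 nm excitation/emission, expressed as auto-fluorescence equivalency to triamterene.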

[16] = qHTS assay to test for compound auto fluorescence at 535 nm (green) in HepG2 cell free culture (AID 720686)
[17] = qHTS assay to test for compound auto fluorescence at 460 nm (blue) in HepG2 cells (AID 720687)
Summary of the method: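 HepG2 cells in MEM with 10% FBS, attached overnight at 37 C, were exposed to compound or DMSO for 1 hr at 37 C, 5% CO2. Blue fluorescence was read at 405/460 nm, with triamterene as reference fluorophore.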

[18] = target: Glucocorticoid receptor (Homo sapiens) (UniProt P04150); experiment: qHTS assay to identify small molecule agonists of the glucocorticoid receptor (GR) signaling pathway (AID 720691; active = well fitted activation curve with a large enough effect in the signal ratio in the repeat runs, not every such curve was filed as active; the % refers to the signal ratio); conditions: GR-bla HeLa, beta-lactamase reporter ratio, 18 h; activation: at 62.4 µM (top of the series)
Glucocorticoid receptor (Homo sapiens), sequence (P04150 whole entry, looked up): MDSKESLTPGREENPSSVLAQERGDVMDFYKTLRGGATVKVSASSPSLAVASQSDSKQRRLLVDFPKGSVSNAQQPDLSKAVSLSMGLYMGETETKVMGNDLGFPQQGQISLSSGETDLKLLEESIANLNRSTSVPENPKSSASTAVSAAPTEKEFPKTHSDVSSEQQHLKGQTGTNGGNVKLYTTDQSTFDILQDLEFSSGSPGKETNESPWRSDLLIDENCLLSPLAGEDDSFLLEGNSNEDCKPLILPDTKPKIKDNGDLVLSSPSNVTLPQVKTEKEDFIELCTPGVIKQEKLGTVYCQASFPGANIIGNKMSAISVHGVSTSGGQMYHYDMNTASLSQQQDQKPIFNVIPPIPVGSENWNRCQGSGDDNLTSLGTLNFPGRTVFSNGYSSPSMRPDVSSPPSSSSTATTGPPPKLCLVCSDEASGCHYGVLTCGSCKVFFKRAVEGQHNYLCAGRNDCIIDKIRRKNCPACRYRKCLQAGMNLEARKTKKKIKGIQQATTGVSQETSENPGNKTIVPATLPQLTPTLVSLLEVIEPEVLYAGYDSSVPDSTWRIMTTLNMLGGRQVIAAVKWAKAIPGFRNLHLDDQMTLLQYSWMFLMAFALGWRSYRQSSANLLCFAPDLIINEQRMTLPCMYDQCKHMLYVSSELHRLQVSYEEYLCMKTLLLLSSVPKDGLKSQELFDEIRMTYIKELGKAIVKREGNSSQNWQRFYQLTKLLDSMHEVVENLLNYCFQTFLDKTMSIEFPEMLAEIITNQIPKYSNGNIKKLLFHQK
Summary of the method: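 GR-bla HeLa cells (beta-lactamase reporter under glucocorticoid response element) were plated 4 h at 37 C/5% CO2, given compounds in DMSO, and incubated 18 h at 37 C. LiveBLAzer B/G FRET substrate was added for 2 h at room temperature, then fluorescence intensity read.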

[19] = target: Glucocorticoid receptor (Homo sapiens) (UniProt P04150); experiment: qHTS assay to identify small molecule antagonists of the glucocorticoid receptor (GR) signaling pathway (AID 720692; active = well fitted inhibition curve with a large enough effect in the signal ratio in the repeat runs, not every such curve was filed as active; the % refers to the signal ratio; also: potency is read from the fitted curve at half-maximal effect)
Summary of the method: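 GR-bla HeLa cells (beta-lactamase reporter under glucocorticoid response element) were pre-plated 4 h at 37 C, treated with compounds plus 5 nM dexamethasone (final) for 18 h, then read by LiveBLAzer B/G FRET fluorescence after 2 h.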

[20] = qHTS assay to test for compound auto fluorescence at 590 nm (red) in HEK293 cells (AID 720679)
Summary of the method: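 Intensity at 540nm excitation and 590nm emission is reported as Rose Bengal sodium-equivalent autofluorescence. Measurements followed overnight exposure (37C, 5% CO2) of HEK293 cells, 2,000 per well, to 23 nL compound.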

| SMILES | Potency [1] | outcome [2] | Potency [3] | Potency [4] | Potency [5] | Potency [6] | outcome [7] | outcome [8] | outcome [9] | outcome [10] | outcome [11] | outcome [12] | outcome [13] | outcome [14] | outcome [15] | outcome [16] | outcome [17] | Potency [18] | Potency [19] | outcome [20] |
| --- | --- | --- | --- | --- | --- | --- | --- | --- | --- | --- | --- | --- | --- | --- | --- | --- | --- | --- | --- | --- |
| CCCCC(CC)COC(=O)CS (stereo not drawn) | inactive | inactive | inactive | inactive | inactive | inactive | inactive | inactive | inactive | inactive | inactive | inactive | inactive | inactive | inactive | inactive | inactive | inactive | inactive |  |
| c1ccc2c(c1)ccc1ccccc12 | inactive | inactive | inactive | inactive | inactive | 59.5 µM (active) | inactive | inactive | inactive | inactive | inactive | inactive | inactive | inactive | inactive | inactive | inactive | inactive | inactive | inactive |
| Fc1ccc(Br)cc1 | inactive | inactive | inactive | inactive | inactive | inactive | inactive | inactive | inactive | inactive | inactive | inactive | inactive | inactive | inactive | inactive | inactive | inactive | inactive | inactive |
| C[Si](O[Si](C)(C)C)O[Si](C)(C)C | inactive | inactive | inactive | inactive | inactive | inactive | inactive | inactive | inactive | inactive | inactive | inactive | inactive | inactive | inactive | inactive | inactive | inactive | inactive |  |
| c1c[nH]cn1 | inactive | inactive | inactive | inactive | inactive | inactive | inactive | inactive | inactive | inactive | inactive | inactive | inactive | inactive | inactive | inactive | inactive | inactive | inactive | inactive |
| Cc1ccc(S(N)(=O)=O)cc1 | inactive | inactive | inactive | inactive | inactive | inactive | inactive | inactive | inactive | inactive | inactive | inactive | inactive | inactive | inactive | inactive | inactive | inactive | inactive |  |
| O=c1[nH]nnc2ccccc12 | inactive | inactive | inactive | inactive | inactive | inactive | inactive | inactive | inactive | inactive | inactive | inactive | inactive | inactive | inactive | inactive | inactive |  |  |  |
| C=C(C)C(=O)O[C@H]1C[C@@H]2CC[C@@]1(C)C2(C)C | inactive | inactive | inactive | inactive | inactive | inactive | inactive | inactive |  | inactive | inactive | inactive | inactive | inactive | inactive | inactive | inactive |  |  |  |
| CCOC(=O)NNc1nncc2ccccc12 | inactive | inactive | inactive | inactive | inactive |  | inactive | inactive | inactive | inactive | inactive | inactive | inactive | inactive | inactive | inactive | inactive | inactive |  | inactive |
| CSCCC=O | inactive | inactive | inactive | inactive | inactive | inactive | inactive | inactive |  | inactive | inactive | inactive | inactive | inactive | inactive | inactive | inactive | inactive | inactive | inactive |
| C#CCN(C)Cc1ccccc1 | inactive | inactive | inactive | inactive | inactive | inactive | inactive | inactive |  | inactive | inactive | inactive | inactive | inactive | inactive | inactive | inactive | inactive | inactive | inactive |
| Cc1ccc(N(C)C)cc1 | inactive | inactive | inactive | inactive | inactive | inactive | inactive | inactive |  | inactive | inactive | inactive | inactive | inactive | inactive | inactive | inactive | inactive | inactive | inactive |
| CC(=O)Nc1cccc(O)c1 | inactive | inactive | inactive | inactive | inactive | inactive | inactive | inactive |  | inactive | inactive | inactive | inactive | inactive | inactive | inactive | inactive |  |  |  |
| O=P(OC(CCl)CCl)(OC(CCl)CCl)OC(CCl)CCl | inactive | inactive | inactive | inactive | inactive | 61.1 µM (active) | inactive | inactive |  | inactive | inactive | inactive | inactive | inactive | inactive | inactive | inactive | inactive | 21.8 µM (active) and 30.9 µM (active) | inactive |
| O=c1[nH]c(=O)n([C@H]2CCCO2)cc1F | inactive |  | inactive | inactive | inactive | inactive | inactive | inactive | inactive | inactive | inactive | inactive | inactive | inactive | inactive | inactive | inactive |  |  | inactive |
| CC(=O)c1ccccc1 | inactive | inactive | inactive | inactive | inactive | inactive | inactive | inactive |  | inactive | inactive | inactive | inactive | inactive | inactive | inactive | inactive |  |  |  |
